According to PubChem BioAssay (NCI):
The panel holds about 79,000 compounds, 15% with a hit somewhere; the sample as a whole holds those more often. A number with no mark means an inactive call. Activity calls are given as the source filed them. No stated cut-off is given here; in the data, active means growth inhibition above about 70%; inactive means the rest.

What was measured:
[1] = NCI Yeast Anticancer Drug Screen. Data for the rad50 strain (AID 155);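 further: 0% = growth of vehicle-only cultures of the same strain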; conditions: S. cerevisiae rad50 strain growth inhibition, stronger effect = higher value
Outline: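 Compounds were tested on a yeast strain with an engineered DNA damage repair alteration; the reported value is growth inhibition normalised to vehicle treatment.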

[2] = NCI Yeast Anticancer Drug Screen. Data for the mec2-1 strain (AID 157); conditions: S. cerevisiae mec2-1 strain, stronger effect = higher value
Outline: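 mec2-1 yeast strain, carrying an alteration in DNA damage repair or cell cycle control, was exposed to compounds; growth inhibition was measured relative to vehicle-treated controls.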

[3] = NCI Yeast Anticancer Drug Screen. Data for the sgs1 mgt1 strain (AID 161);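 further: 0% = growth of cultures given vehicle only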; conditions: S. cerevisiae sgs1 mgt1 strain, stronger effect = higher value
Outline: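 Compounds are added to genetically altered yeast, and growth is compared with cultures given vehicle alone to give percent inhibition.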

[4] = NCI Yeast Anticancer Drug Screen. Data for the cln2 rad14 strain (AID 165);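 further: 0% = growth equal to vehicle treated cultures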; conditions: S. cerevisiae cln2 rad14 strain, stronger effect = higher value
Outline: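 Yeast carrying cln2 and rad14 alterations (cell cycle control and DNA damage repair) were exposed to compounds. Growth inhibition was measured against vehicle-treated controls.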

[5] = NCI Yeast Anticancer Drug Screen. Data for the bub3 strain (AID 167); conditions: S. cerevisiae bub3 mutant strain, stronger effect = higher value
Outline: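 Growth of a checkpoint-deficient yeast mutant is measured after compound exposure. Values represent inhibition relative to vehicle.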

[6] = NCI Yeast Anticancer Drug Screen. Data for the mlh1 rad18 strain (AID 175); conditions: S. cerevisiae mlh1 rad18 strain growth inhibition, stronger effect = higher value
Outline: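 Growth inhibition of the yeast strain was measured after compound exposure and expressed relative to vehicle-treated controls. The strain carries defined defects in DNA damage repair.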

[7] = at 5.0 µM (retest, dose inferred, filed as 0.5)
[8] = at 50.0 µM (retest, dose inferred, filed as 5.0)

Row | SMILES | growth inhibition [1, 7] | growth inhibition [1, 8] | growth inhibition ([1]; at 50.0 µM) | growth inhibition [2, 7] [%] | growth inhibition [2, 8] | growth inhibition ([2]; at 50.0 µM) | growth inhibition [3, 7] [%] | growth inhibition [3, 8] | growth inhibition ([3]; at 50.0 µM) | growth inhibition [4, 7] | growth inhibition [4, 8] | growth inhibition ([4]; at 50.0 µM) | growth inhibition [5, 7] | growth inhibition [5, 8] | growth inhibition ([5]; at 50.0 µM) | growth inhibition [6, 7] | growth inhibition [6, 8] | growth inhibition ([6]; at 50.0 µM)
1 | C=CC(=C)OC | 0% | 14% | 10.4% | -8 | 0% | 20.3% | -2 | 1% | 19.1% | 1% | 8% | 69.9% | 2% | -2% | 39% | 2% | 4% | 7.5%
2 | O=c1onc(-c2ccc(Cl)cc2)c2ccccc12 | 8% | 3% | 6.6% | 4 | 3% | 16.4% | 7 | 5% | -1.2% | 5% | 6% | 82.7% (active) | 2% | 6% | 14.4% | -1% | 4% | 8.15%
3 | C/C(=N\NC(=S)N1CCN(C2CCCCC2)CC1)c1ccccn1 | -3% | 64% | 99% (active) | -14 | 76% (active) | 98.7% (active) | -4 | 98% (active) | 98.5% (active) | 12% | 59% | 97.1% (active) | -16% | 51% | 96.6% (active) | 15% | 85% (active) | 95.7% (active)
4 | CC(C)N1C(=O)C=CC1=O | 6% | 67% | 93.7% (active) | 7 | 60% | 98.8% (active) | 7 | 53% | 52.1% | 2% | 57% | 57% | 1% | 75% (active) | 46.6% | 3% | 60% | 54%
5 | CCOC(=O)Cc1nc2ccccc2s1 | 3% | 100% (active) | 99.2% (active) | 2 | 100% (active) | 99.6% (active) | 6 | 99% (active) | 99.5% (active) | 6% | 98% (active) | 99.2% (active) | 9% | 99% (active) | 98.8% (active) | 2% | 99% (active) | 99.3% (active)
6 | N#Cc1c([N+](=O)[O-])cc(C(F)(F)F)cc1[N+](=O)[O-] | 92% (active) | 99% (active) | 99.5% (active) | 63 | 100% (active) | 99.6% (active) | 68 | 100% (active) | 99.5% (active) | 82% (active) | 99% (active) | 99.2% (active) | 92% (active) | 100% (active) | 99% (active) | 92% (active) | 99% (active) | 99.3% (active)
7 | CC1C(=O)C(Br)CC2C1(C)CCC1C2(C)CCC2(C)C3CC(C)(C)CCC3(C)CCC12C (configuration not stated) | 6% | -1% | 25.7% | 5 | 3% | 6.25% | 8 | -13% | 4.2% | 7% | 6% | 64.5% | 6% | 5% | 85% (active) | -2% | 0% | 0.3%
8 | COC(O)C12OC3CO[Si](C(C)C)(C(C)C)O[Si](C(C)C)(C(C)C)OC3C1Oc1nc(=O)ccn12 (configuration not stated) | 10% | 98% (active) | 88.7% (active) | 13 | 99% (active) | 91.7% (active) | -25 | 98% (active) | 86.5% (active) | 1% | 97% (active) | 86.7% (active) | -4% | 98% (active) | 87.5% (active) | 15% | 98% (active) | -69.8%
9 | CCCCCCCCCCCCCCCCCCOC(=O)C(N)Cc1ccccc1 (configuration not stated) | -1% | -9% | -7.3% | -2 | -5% | 10.1% | 0 | -6% | 11.1% | -6% | -4% | -7.75% | -2% | -3% | -5.85% | -3% | -8% | 5.5%
